Compound activity (PubChem)
A selection: hits, their analogues and other compounds. The true share with any hit is near 5.6%.
PfG6PD inh – PfG6PD (Plasmodium falciparum) enzyme inhibition | PfGluPho enzyme, NADPH resazurin-diaphorase fluorescence | actives 0.78% (n = 350,000) | inhibition, % at 20 µM;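 active means inhibition reaching at least a set limit at 20 µM in the primary screen, cut at about 59% in these data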;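 further: 0% = DMSO wells with substrate and 100% = DMSO wells lacking glucose-6-phosphate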
PHOSPHO1 block – PHOSPHO1 (human) inhibition; Q8TCT1; recombinant PHOSPHO1, absorbance phosphatase assay; inhibition, % at 13.3 µM; actives 1.1% (n = 290,000); AID 1565; in the data active means inhibition above about 60%
Target sequence (Q8TCT1 whole entry, looked up): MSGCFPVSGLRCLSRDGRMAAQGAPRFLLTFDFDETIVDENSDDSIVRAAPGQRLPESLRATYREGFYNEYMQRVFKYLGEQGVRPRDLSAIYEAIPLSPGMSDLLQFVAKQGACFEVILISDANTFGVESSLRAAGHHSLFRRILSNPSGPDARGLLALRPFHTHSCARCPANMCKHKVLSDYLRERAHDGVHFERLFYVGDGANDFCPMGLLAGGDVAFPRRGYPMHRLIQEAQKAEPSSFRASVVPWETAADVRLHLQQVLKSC
H9c2 protect – protects H9c2 cardiomyocytes from peroxide injury. H2O2 injury protection, ATPLite, 2 h. protection from H2O2 cell death, % at 20 µM. actives 0.63% (n = 360,000);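 active means compounds giving at least 50% protection of heart cells from peroxide-induced death in the single-dose screen, raw or plate-pattern-corrected value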;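 further: 0% = DMSO wells with peroxide and 100% = DMSO wells without peroxide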
M18AAP inhibitor – PfM18AAP enzyme inhibition. inhibition, % at 7.35 µM. AID 1822. recombinant PfM18AAP, H-Glu-NHMec fluorogenic cleavage. actives 1.2% (n = 290,000);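 active means inhibition above the campaign mean inhibition over all tested compounds plus 3 SD, cut at about 28% in these data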;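 further: 0% = plate median of test compound wells and 100% = 2 mM ZnCl2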
ALR inh – human ALR oxidase inhibition via reduced H2O2; P55789; purified ALR, DTT oxidation, H2O2 HRP-luminol luminescence; inhibition, % (concentration not given with the values); actives 3.8% (n = 290,000); AID 485317;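 active means mean replicate inhibition above about 79%, with every replicate also reaching it, limit read from the data; inconclusive means only one of the two criteria met; inactive means mean below limit and not every replicate reaching it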
Target sequence (P55789 whole entry, looked up): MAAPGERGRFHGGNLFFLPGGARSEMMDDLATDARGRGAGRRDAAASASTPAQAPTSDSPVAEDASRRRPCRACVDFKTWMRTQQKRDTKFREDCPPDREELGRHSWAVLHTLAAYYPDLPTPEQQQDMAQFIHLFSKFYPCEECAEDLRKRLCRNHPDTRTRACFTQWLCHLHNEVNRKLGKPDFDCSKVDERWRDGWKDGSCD
Active calls of the source: *; ? = inconclusive; · = not tested or not shown.

SMILES	PfG6PD inh	PHOSPHO1 block	H9c2 protect	M18AAP inhibitor	ALR inh
O=C(CN1CCOc2ccccc21)NC1CCN(Cc2ccccc2)CC1	5	11	4	5	87*
O=C1c2ccccc2NC(c2ccc([N+](=O)[O-])cc2)N1O (configuration not stated)	-1	36	62*	1	33
CC(Oc1ccc([N+](=O)[O-])cc1)C(=O)NCC1CCCO1 (configuration not stated)	-1	27	-4	0	-8
NC(=O)C1CCN(C(=O)CCSCc2ccccc2)CC1	11	·	8	-3	-18
COc1cc(/C=N/n2c(-c3cc(C)[nH]n3)n[nH]c2=S)cc(OC)c1OC	33	-72	0	-2	27
COc1ccc(OC)c(-n2c(-c3ccccc3)n[nH]c2=S)c1	49	102*	4	16	21
Cc1cnc(=O)[nH]c1SCC(=O)c1ccc(F)cc1	54	22	-5	28	99*
CCOCCCNC(=O)C1CCN(S(=O)(=O)c2ccc3nc4c(c(C(=O)O)c3c2)CCCCC4)CC1	-6	15	0	-6	-7
O=C(NN(Cc1ccccc1)Cc1ccccc1)c1ccccc1	-4	·	-4	·	·
Cc1sc2nc(SCc3ccccc3)n(Cc3ccco3)c(=O)c2c1C	-3	13	-6	0	3
CC(=O)Nc1cc(-c2ccc(C(=O)NC3CC3)cc2)cn2c(-c3cccc(C(C)=O)c3)cnc12	·	·	50*	·	·
Cc1ccc(CSCC(=O)Nc2cc(S(=O)(=O)N3CCOCC3)ccc2OCC(F)(F)F)cc1	-4	·	-9	·	·
N#C/C(=C\c1ccc(N2CCOCC2)o1)C(=O)NCC1CCCO1 (configuration not stated)	21	32	5	13	86*
O=C(C(=NNc1ccccc1)C(=S)Nc1ccccc1)c1ccccc1	·	·	-7	·	·
CCCn1nc(NS(=O)(=O)c2cccc3nonc23)c2cc3ccccc3nc21	-22	28	3	0	99*
CC(C)CCNC(=O)c1ccc(Cn2c(=S)[nH]c3ccccc3c2=O)cc1	6	18	-7	-4	·
CN(C)CCCn1c2c(c(SCC(=O)Nc3nccs3)nc1=O)CCC2	-4	·	2	·	99*
Cc1nnc(N)s1	-7	15	2	-1	-4
CN(C)c1ccc(NC(=O)CCCCCn2nnc3ccccc3c2=O)cc1	8	43	-6	2	99*
CCN(CC)CCN(CC(=O)Nc1c(C)cc(C)cc1C)C(=O)c1ccccc1	-27	·	-3	0	-19
CN(C)c1ccc(C=NN2C(=O)CSC2=S)c(Cl)c1	-18	·	-6	·	·
O=C(NCc1ccco1)C(c1ccccc1)N(C(=O)Cc1cccs1)c1ccccc1F (configuration not stated)	-2	-90	75*	7	·
O=C(CCCCCn1nnc2ccccc2c1=O)Nc1ccccc1F	4	·	-2	4	-10
CCOc1ccc(S(=O)(=O)N(C)CCO)cc1-c1nc2c(C(C)(C)C)nn(C)c2c(=O)[nH]1	-3	6	56*	5	-11
Cc1cnc(C(=O)OC(C)C(=O)Nc2cccc3ccccc23)cn1 (configuration not stated)	-2	·	-2	·	-14
SMILES	PfG6PD inh	PHOSPHO1 block	H9c2 protect	M18AAP inhibitor	ALR inh
CN(C)c1cccc(NC(=O)CCc2ccccc2)c1	2	-3	-11	-10	98*
COc1cccc(N2CCN(S(=O)(=O)c3cn(C)cn3)CC2)c1	-14	28	-6	-19	96*
O=C(Cc1ccc(Cl)cc1Cl)Nc1cccc(S(=O)(=O)Nc2ccccc2F)c1	70*	74*	-8	29*	-7
COC(=O)c1[nH]c2ccc(C)cc2c1NC(=O)NC1CCCCC1	1	12	20	-1	-6
C=CC[C@@H](CC(=O)NCCO)C(=O)NC[C@H](OC(=O)[C@@H](CC=C)Cc1ccc(F)cc1)c1ccccc1	15	·	70*	·	-1
CCCN1C(=O)/C(=C/c2ccc(OCc3ccc(C(=O)O)cc3)c(OC)c2)NC1=S	-34	·	0	·	92*
Nc1c(C(=O)NC2CC2)c2nc3ccccc3nc2n1-c1ccc2c(c1)OCO2	-2	13	77*	0	·
CCN(CCNC(=O)C1CCN(Cc2nc(-c3cccc(Cl)c3)oc2C)CC1)c1ccccc1	-16	4	-5	10	99*
C=CCn1c(Cc2cccs2)nnc1SCC(=O)c1ccc2ccccc2c1	28	53	-15	3	0
NC(=O)c1c(NC(=O)c2cccs2)sc2c1CCCCCC2	23	7	-16	5	-9
Cc1cc(C)c(S(=O)(=O)N2CCN(C(=O)c3cc(=O)[nH]c4ccccc34)CC2)c(C)c1	-15	·	63*	·	-4
CCN1C=C(Cc2ccc(F)cc2)C2=C(C1)C(c1ccc(F)cc1)C(C#N)=C(N)O2 (configuration not stated)	7	16	-4	1	99*
Cc1oc(-c2ccccc2Cl)nc1CS(=O)CC(=O)NCc1ccco1 (configuration not stated)	-10	42	-1	7	98*
CN(Cc1ccccc1Cl)C(=O)C1CCC(=O)N(C2CCCCCC2)C1 (configuration not stated)	3	50	-2	-1	·
Cc1ccc(-c2nc3cc(N)ccc3o2)c(C)c1	16	-39	-30	5	99*
CCCCCN(C(=O)CCC(=O)OCC(=O)N1CCC(C)CC1)c1c(N)n(CCCC)c(=O)[nH]c1=O	3	·	8	·	-17
O=C(Nc1ccc(F)cc1)c1ccccc1F	-12	-9	-5	-5	4
Cc1[nH]c2ccccc2c1N=Nc1cc(C(=O)O)cc(C(=O)O)c1	11	30	6	-4	59
Cc1ccc2[nH]c(=O)c(-c3noc(CC(C)C)n3)cc2c1	-1	11	-2	-1	-3
COc1ccccc1CN(C)C(=O)C(NC(=O)Cc1cccc2ccccc12)C(C)C (configuration not stated)	8	35	-4	7	4
COc1cccc(C(=O)NCc2n[nH]c(=S)n2-c2cccc(C)c2)c1	24	87*	-2	7	18
CC(=O)NC(c1ccccc1)c1nc(/C=C/c2ccccc2)cs1 (configuration not stated)	·	·	-1	·	·
CSc1ccc(/C=C(\C(=O)O)c2ccc(S(=O)(=O)N3CCCCC3)s2)cc1	-21	12	0	2	90*
CC(=NNC(=S)N1CCCCC1)c1cccc(C)n1	34	·	-5	·	·
COC(=O)c1ccccc1N=Nc1c(N)n[nH]c1N	13	2	8	11	91*
SMILES	PfG6PD inh	PHOSPHO1 block	H9c2 protect	M18AAP inhibitor	ALR inh
O=C(CSc1nnc(-c2ccccc2)n1Cc1ccco1)Nc1ccc2c(c1)OCCO2	-2	53	0	-89	-47
Nc1nccnc1C(=O)OCC(=O)NNC(=O)c1ccccc1	6	8	8	2	6
CCOC(=O)C(=O)NNc1ccccc1C	0	-11	-2	10	98*
Cc1cc(C(=O)N(C)Cc2ccc(Br)cc2)no1	-4	85*	-3	5	3
N#CC12C(=O)NC(=O)C1(C#N)C21CCCC1 (configuration not stated)	-6	·	3	·	·
O=C(NNc1c2ccccc2nc2ccccc12)C(O)c1ccccc1 (configuration not stated)	6	-8	0	-4	99*
